The record followed here is PubChem BioAssay (Tox21).

Where “and” joins values, the source holds several entries; their conditions need not be identical. Identical values can stand only once. Values without a mark were called inactive. Calls of active or inactive are those of the source. Unless noted, calls follow the shape of the dose curve; as a rule, active = well fitted curve in the direction sought with a large enough effect in the repeat runs; inconclusive = weak or mixed curves; inactive = no such curve, though single readings can be large; an effect the other way counts as inactive or inconclusive.

The nature of assay [1]: qHTS assay for small molecule agonists of the p53 signaling pathway - cell viability (AID 651633; calls by dose curve;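 also: p53RE-bla HCT reporter cells with a stable beta-lactamase p53 reporter; series mostly up to about 83 µM; nearly all actives have a fitted effect of over 30% in size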). The gist of the method: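 Viability counter-read: CellTiter-Glo luminescence (30 min, room temperature) in the same p53RE-bla plates. These plates had been exposed to compounds for 16 h at 37 C.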
(qHTS replaces the single test concentration by a dilution series.)

A short description of assay [2]: qHTS assay for small molecules that induce genotoxicity in human embryonic kidney cells expressing luciferase-tagged ATAD5 - cell viability (AID 651634; calls by dose curve; also: nearly all actives have a fitted effect of over 25% in size; also: potency is read from the fitted curve at half-maximal effect). The method in brief: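 HEK293T cells carrying luciferase-tagged ATAD5, 2,000 cells/well, exposed to compound for 15.5 hr at 37C. Viability read as live-cell protease activity by CellTiter-Fluor fluorescence after 30 min at 37C.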

A short description of assay [3]: qHTS assay for small molecule disruptors of the mitochondrial membrane potential - cell viability (AID 720634; calls by dose curve; also: nearly all actives have a fitted effect of over 20% in size; also: potency is read from the fitted curve at half-maximal effect). The gist of the method: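 HepG2 cells, 2,000 per well, attached overnight, then treated 1 hr at 37 C, 5% CO2. Viability read as ATP by CellTiter-Glo luminescence after 30 min at room temperature. Read in the same wells as the m-MPI membrane-potential dye assay.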

A short description of assay [4]: qHTS assay for small molecule disruptors of the mitochondrial membrane potential (AID 720635). Also: potency is read from the fitted curve at half-maximal effect. The method in brief:
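Mitochondrial membrane potential tracked with Mito-MPS dye, red aggregates (ex 540/em 590 nm) against green monomers (ex 490/em 535 nm). Compound treatment 1 hr at 37C, dye 30 min in HepG2.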

Assay [5] is described as follows: qHTS assay to test for compound auto fluorescence at 590 nm (red) in HepG2 cells (AID 720674). The method in brief: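 Red autofluorescence (Ex/Em 540/590 nm, Rose Bengal sodium equivalents) was measured in HepG2 cells, 2,000 per well in MEM plus 10% FBS, plated overnight at 37 C. Readings were taken 1 hr after adding 23 nL compound or DMSO, at 37 C and 5% CO2.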

The nature of assay [6]: qHTS assay to test for compound auto fluorescence at 535 nm (green) in HepG2 cells (AID 720675).
Assay [7] in a line: qHTS assay to test for compound auto fluorescence at 460 nm (blue) in HEK293 cells (AID 720678). The method in brief:
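Blue-channel (Ex/Em 405/460 nm) intensity measured in HEK293 cultures after overnight compound exposure at 37C; signal expressed relative to triamterene. Cells plated 2,000 per well in 10% dialyzed FBS medium and allowed 4-5 hr to attach.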

A short description of assay [8]: qHTS assay to test for compound auto fluorescence at 590 nm (red) in HEK293 cells (AID 720679). The method in brief:
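Red-channel autofluorescence (Ex/Em 540/590 nm; Rose Bengal sodium reference) was measured after overnight 37C, 5% CO2 exposure of attached HEK293 cells, 2,000 per well in medium with 10% dialyzed FBS.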

The nature of assay [9]: qHTS assay to test for compound auto fluorescence at 535 nm (green) in HEK293 cells (AID 720680).
Assay [10] in a line: qHTS assay to test for compound auto fluorescence at 460 nm (blue) in HEK293 cell free culture (AID 720681). The gist of the method: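 Blue fluorescence (Ex 405/Em 460 nm, triamterene-equivalent) was read immediately after pin transfer of compound or DMSO into medium (DMEM, 10% FBS) without cells.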
Assay [11] can be described thus: qHTS assay to test for compound auto fluorescence at 535 nm (green) in HEK293 cell free culture (AID 720682). The method in brief:
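Steps: dispense DMEM/10% FBS into empty wells; pin in compound or DMSO; measure fluorescence at 485/535 nm. Values are fluorescein equivalents.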

Assay [12] is described as follows: qHTS assay to test for compound auto fluorescence at 590 nm (red) in HEK293 cell free culture (AID 720683). The method in brief:
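Red-channel autofluorescence of compounds in culture medium (DMEM, 10% FBS), no cells, measured at 540/590 nm. Rose Bengal sodium is the reference fluorophore for equivalence.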

A short description of assay [13]: qHTS assay to test for compound auto fluorescence at 590 nm (red) in HepG2 cell free culture (AID 720684). The gist of the method:
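Steps: dispense MEM/10% FBS medium, no cells; pin compound or DMSO vehicle; read red channel, Ex/Em 540/590 nm. Output given as Rose Bengal sodium equivalents.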

Assay [14] in a line: qHTS assay to test for compound auto fluorescence at 460 nm (blue) in HepG2 cell free culture (AID 720685). The method in brief: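 Compound (23 nL) or DMSO pinned into cell-free MEM with 10% FBS; blue fluorescence read at 405/460 nm excitation/emission, expressed as auto-fluorescence equivalency to triamterene.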
The nature of assay [15]: qHTS assay to test for compound auto fluorescence at 535 nm (green) in HepG2 cell free culture (AID 720686).
Assay [16] can be described thus: qHTS assay to test for compound auto fluorescence at 460 nm (blue) in HepG2 cells (AID 720687). The gist of the method: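 Blue-channel autofluorescence (Ex/Em 405/460 nm, triamterene-equivalent) was measured after 1 hr compound exposure at 37 C, 5% CO2. Cells were HepG2, plated overnight at 37 C in MEM plus 10% FBS.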
Assay [17] concerns the target Glucocorticoid receptor (Homo sapiens) (UniProt P04150). In words: qHTS assay to identify small molecule agonists of the glucocorticoid receptor (GR) signaling pathway (AID 720691; active = well fitted activation curve with a large enough effect in the signal ratio in the repeat runs, not every such curve was filed as active; inconclusive = weak or mixed curves, or effect the other way; inactive = no such curve, though single readings can be large or run the other way; the % refers to the signal ratio; also: potency is read from the fitted curve at half-maximal effect). The method in brief:
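GR-bla HeLa cells carrying a GRE-driven beta-lactamase reporter, exposed to compounds for 18 h at 37 C. Reporter activation read as fluorescence after 2 h with LiveBLAzer B/G FRET substrate at room temperature.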

Assay [18] has the same target. In words: qHTS assay to identify small molecule antagonists of the glucocorticoid receptor (GR) signaling pathway (AID 720692; active = well fitted inhibition curve with a large enough effect in the signal ratio in the repeat runs, not every such curve was filed as active; inconclusive = weak or mixed curves, or effect the other way; inactive = no such curve, though single readings can be large or run the other way; the % refers to the signal ratio). The method in brief:
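GR-bla HeLa cells carrying a GRE-driven beta-lactamase reporter received compound after 4 h plating, then dexamethasone (5 nM final). After 18 h at 37C, the FRET substrate was loaded for 2 h at room temperature and fluorescence read.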
% is scaled to controls: 0 for no effect and ±100 for the full control effect.

Chain of Glucocorticoid receptor (Homo sapiens) (P04150 whole entry, looked up): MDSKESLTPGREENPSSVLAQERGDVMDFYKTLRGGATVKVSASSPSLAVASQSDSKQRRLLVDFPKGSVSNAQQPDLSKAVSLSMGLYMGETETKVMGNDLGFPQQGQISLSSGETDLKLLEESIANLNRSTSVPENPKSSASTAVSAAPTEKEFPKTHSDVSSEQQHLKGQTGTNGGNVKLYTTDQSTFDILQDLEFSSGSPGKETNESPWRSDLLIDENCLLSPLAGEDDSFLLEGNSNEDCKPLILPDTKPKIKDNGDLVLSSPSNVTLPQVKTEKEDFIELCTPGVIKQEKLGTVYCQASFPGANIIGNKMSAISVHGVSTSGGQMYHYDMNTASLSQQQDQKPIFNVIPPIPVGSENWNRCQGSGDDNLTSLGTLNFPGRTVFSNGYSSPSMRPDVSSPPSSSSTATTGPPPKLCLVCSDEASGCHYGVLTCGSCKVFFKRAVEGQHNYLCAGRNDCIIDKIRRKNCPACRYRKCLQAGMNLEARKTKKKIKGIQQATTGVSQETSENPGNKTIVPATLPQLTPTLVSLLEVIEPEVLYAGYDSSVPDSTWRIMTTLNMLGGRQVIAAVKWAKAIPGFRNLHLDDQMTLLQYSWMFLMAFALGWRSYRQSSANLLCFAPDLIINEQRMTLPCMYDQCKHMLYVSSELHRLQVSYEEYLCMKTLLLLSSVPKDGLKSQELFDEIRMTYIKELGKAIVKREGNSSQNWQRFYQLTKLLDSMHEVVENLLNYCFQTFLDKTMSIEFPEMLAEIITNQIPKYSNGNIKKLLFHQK

In the case of `COc1cc(/C=C/c2ccccc2)oc(=O)c1`, the Potency result in assay [1], in assay [2], in assay [3], in assay [5], in assay [6] and in assay [7] was “inactive” each time. The Potency entry in assay [8], in assay [9], in [10], in assay [11], in assay [12] and in assay [13] was “inactive” in each case. The Potency entry in assay [14], in assay [15], in [16], in assay [17] and in assay [18] was “inactive” throughout. Moreover, the Potency in [4] is 71 µM (active).

Turning to `Oc1cc(Cl)cc(Cl)c1Cl`, the Potency result in assay [1], in assay [5], in assay [6], in [7], in assay [8] and in assay [9] was “inactive” in each case. For the same compound, the Potency result in assay [10], in assay [11], in assay [12], in assay [13], in [14] and in [15] was “inactive” in each case. In addition, the Potency result in assay [16] and in assay [17] was “inactive” throughout. In addition, the Potency in assay [4] is 4.97 µM (active).

For the compound `O=C1CCCCCCCCCCCCCCCO1`, the Potency result in assay [1], in assay [3], in assay [4], in assay [5], in assay [6] and in assay [7] was “inactive” each time. Moreover, the Potency entry in assay [8], in [10], in [11], in [12], in [13] and in [14] was “inactive” in each case. In addition, the Potency entry in assay [15], in [16] and in assay [17] was “inactive” each time.

With `CCCCCCCCCCCC(=O)OCC(C)OC(=O)CCCCC(=O)O` (stereo not given), the Potency entry in assay [1], in assay [2], in assay [3], in assay [4], in assay [5] and in assay [6] was “inactive” each time. In addition, the Potency result in assay [7], in assay [8], in assay [9], in assay [10], in assay [11] and in assay [12] was “inactive” each time. The Potency entry in assay [13], in assay [15], in [16] and in [17] was “inactive” each time.

In the case of `CCOc1ccc2ccccc2c1C(=O)N[C@@H]1C(=O)N2[C@@H]1SC(C)(C)[C@@H]2C(=O)O`, the Potency result in assay [1], in assay [2], in [3], in assay [4] and in assay [17] was “inactive” throughout. Besides, in [5], the fluorescence, relative to Rose Bengal is 0.528% [at 18.6 µM]. Further, the figures for the fluorescence, % of fluorescein control in assay [6] and in [15] were -0.0692% [at 18.6 µM] and 0.0405% [at 18.6 µM], respectively. Moreover, the fluorescence, % of triamterene in assay [7] was 0.458% [at 18.6 µM]. Further, the fluorescence, % of fluorescent control in assay [8] is 0.326% [at 18.6 µM]; in assay [10], 0.309% [at 18.6 µM]; in assay [12] it was 0.0898% [at 18.6 µM]; in assay [14], 0.462% [at 18.6 µM]; in assay [16], 0.172% [at 18.6 µM]. For the same compound, the fluorescence, % of fluorescein in [9] is 0.0057% [at 18.6 µM]. For the same compound, the activity change in assay [11] is 0.0527% [at 18.6 µM, stronger effect = higher value]. The fluorescence, % of Rose Bengal in [13] is -0.0711% [at 18.6 µM].

Turning to `Cc1nc2n(c(=O)c1CCN1CCC(c3noc4cc(F)ccc34)CC1)CCCC2`, the Potency entry in assay [1], in assay [2], in [3], in assay [4], in assay [5] and in assay [6] was “inactive” each time. For the same compound, the Potency entry in [7], in assay [8], in assay [9], in [10], in assay [11] and in assay [12] was “inactive” each time. Further, the Potency entry in assay [13], in assay [14], in [15], in assay [16], in assay [17] and in assay [18] was “inactive” throughout.

Take `CN1CCC[C@@H]1CCO[C@](C)(c1ccccc1)c1ccc(Cl)cc1`: the Potency result in assay [1], in assay [2], in [3], in assay [5], in assay [6] and in assay [8] was “inactive” each time. Also, the Potency entry in assay [10], in assay [11], in assay [12], in assay [13], in assay [14] and in assay [15] was “inactive” throughout. In addition, the Potency entry in [16] is “inactive”.

As for `Cc1c2ccccc2c(C)c2c1ccc1ccccc12`, the Potency result in [2], in [5], in assay [6], in assay [8], in [9] and in [10] was “inactive” each time. Besides, the Potency entry in assay [11], in assay [12], in assay [13], in assay [14], in [15] and in assay [16] was “inactive” in each case. Besides, the Potency in assay [3] is 12.1 µM (active); in assay [4], 5.39 µM (active) and 24.3 µM (active); in assay [17], 3.85 µM (active) and 54.9 µM [inconclusive] (active).

For the compound `COC(=O)C1=C(C)NC(C)=C(C(=O)OCCN2CCN(C(c3ccccc3)c3ccccc3)CC2)C1c1cccc([N+](=O)[O-])c1` (stereo not given), the Potency in [2] was 11.9 µM (active); in assay [4], 10.6 µM (active). Moreover, the Potency result in [5], in [6], in assay [7], in assay [8], in [10] and in assay [11] was “inactive” in each case. The Potency result in [12], in assay [13], in assay [14], in assay [15], in [16] and in assay [17] was “inactive” in each case.

On to `Nc1ccc(NCCO)c([N+](=O)[O-])c1`, for which the Potency entry in assay [1], in assay [3], in assay [5], in assay [6], in assay [8] and in assay [9] was “inactive” throughout. Also, the Potency result in assay [10], in [11], in assay [12], in [13], in assay [14] and in [15] was “inactive” throughout. Also, the Potency result in [16], in [17] and in assay [18] was “inactive” in each case. Further, in assay [4], the Potency is 15.4 µM (active).

As for `Nc1ccc(C(=O)O)c(O)c1`, the Potency result in assay [1], in assay [2], in [3], in [4], in assay [5] and in assay [6] was “inactive” each time. Also, the Potency result in assay [7], in assay [8], in [9], in [10], in [11] and in assay [12] was “inactive” throughout. For the same compound, the Potency result in assay [13], in [14], in [15], in assay [16], in assay [17] and in assay [18] was “inactive” throughout.
